Hits are enriched below; roughly 6.8% of the tested compounds scored in any of these assays.
MCF10A rerep: DNA re-replication induction in MCF 10a cells; MCF 10A DNA re-replication, Hoechst nuclear intensity, 48 h; Potency, µM (highest dose often 46.1 µM), for the others: top-dose activity, positive = re-replication, hits mostly activators; 2.9% of 350,000 active; AID 624296; note: % of control where 0% means no effect; nearly all actives have a fitted effect of over 50% in size
SW480 rerep: induces DNA re-replication in SW480 colon adenocarcinoma cells. Potency, µM (doses to about 46.1 µM), for inactives: at the highest dose re-replication activation, most hits filed as activators. 1.8% of 340,000 active. SW480 DNA re-replication, Hoechst DNA content imaging, 48 h. AID 624297; note: % of control where 0% means no effect; nearly all actives have a fitted effect of over 55% in size
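Image-based read-out: total Hoechst fluorescence of nuclei (405 nm excitation, 500-530 nm emission), with hits raising the fraction of high-intensity nuclei. SW480 colon cells incubated 48 hr with compounds at 37 C.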
PTAP TSG101 blk: blocks PTAP/TSG101 interaction to inhibit HIV-1 budding; Potency, µM (series often up to 115 µM), inactives show at the top dose activity change, negative = inhibition, actives largely listed as inhibitors; 340,000 tested, under 10 active; Fluorescence polarization, FITC-PTAP peptide / Tsg101 binding; Q99816; AID 493005; active = well fitted inhibition curve with a large enough effect in the main read-out, with a control signal flat, not every such curve was filed as active; inconclusive = small, poorly fitted or top-dose-only effect, or effect the other way, or a change in a side signal; inactive = no such curve, though single readings can be large or run the other way; note: % of control where 0% means no effect
Target sequence (Q99816 whole entry, looked up): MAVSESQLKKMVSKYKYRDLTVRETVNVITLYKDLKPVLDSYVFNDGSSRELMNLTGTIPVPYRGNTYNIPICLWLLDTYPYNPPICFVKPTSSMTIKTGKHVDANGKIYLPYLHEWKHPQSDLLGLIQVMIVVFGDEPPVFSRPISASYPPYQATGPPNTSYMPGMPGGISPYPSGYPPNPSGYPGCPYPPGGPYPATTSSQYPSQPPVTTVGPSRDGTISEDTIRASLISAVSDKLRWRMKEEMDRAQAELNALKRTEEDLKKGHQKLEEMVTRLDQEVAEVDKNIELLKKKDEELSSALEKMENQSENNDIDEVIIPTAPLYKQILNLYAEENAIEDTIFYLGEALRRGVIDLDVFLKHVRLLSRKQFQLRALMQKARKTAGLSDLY
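Steps: Tsg101 binding domain dispensed (10 uM final), compounds pinned in DMSO, FITC-labeled PTAP-motif peptide added (50 nM final); after 20 min binding at room temperature, polarization measured.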
PINK1 expr mod: PINK1 expression modulation; PINK1 immunofluorescence, high-content cytometry, 24 h; Potency, µM (titrated, usually from 76.6 µM), for inactives: at the top dose activation (PINK1 increase), hits mostly activators; 0.2% of 410,000 active; active = well fitted activation curve with a large enough effect; inconclusive = small, poorly fitted or top-dose-only effect; cell line not stated here; note: % of control where 0% means no effect; nearly all actives have a fitted effect of over 65% in size
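Cells are seeded, rested 12 hours, then given compound at five concentrations or DMSO for 24 hours. After fixation, blocking and antibody staining, PINK1 amount and mitochondrial localization are scored; CCCP serves as control.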
KB-V1 MDR tox: kills drug-selected multidrug resistant KB-V1 cells; KB-V1 MDR cells viability, CellTiter-Glo, 72 h; Potency, µM (highest dose often 46.1 µM), usual class: cytotoxic; 3.4% of 400,000 active; AID 1347076; note: % is set by controls: 0 for no effect and ±100 for the full control effect; nearly all actives have a fitted effect of over 60% in size
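Cytotoxicity via CellTiter-Glo luminescence after 72 h compound exposure at 37 degrees C. Cells: drug-selected KB-V1 line, DMEM phenol-red free plus 10% FBS. Compounds tested at multiple concentrations; normalized data fitted to concentration-effect curves.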
KB-3-1 tox: kills parental KB-3-1 adenocarcinoma cells | KB-3-1 viability, CellTiter-Glo ATP luminescence, 72 h | 1.4% of 400,000 active | AID 1347075 | Potency, µM (top dose mostly 46.1 µM), actives largely listed as cytotoxic; note: % is set by controls: 0 for no effect and ±100 for the full control effect; nearly all actives have a fitted effect of over 60% in size
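KB-3-1 parental drug-naive adenocarcinoma cells in DMEM/10% FBS, incubated 72 h at 37 C with pin-transferred compounds across a concentration series. Viability by CellTiter-Glo luminescence; concentration-response curves fitted after normalization.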
* hit, by the source's call; i = inactive; ? = inconclusive; · = no result shown; ! = not confirmed by another sample; [ ] = dose if it differs, or a comment. Unless noted, calls come from the whole dose curve; as a rule, active = well fitted curve in the direction sought with a large enough effect; inconclusive = small, poorly fitted or top-dose-only effect, or another doubt; inactive = no such curve, though single readings can be large; an effect the other way counts as inactive or inconclusive. Potency is the fitted concentration of half-maximal effect.

SMILES	MCF10A rerep	SW480 rerep	PTAP TSG101 blk	PINK1 expr mod	KB-V1 MDR tox	KB-3-1 tox
Cc1nn(-c2ccccc2)c2c1CC1(C(=O)N(C)C(=O)N(C)C1=O)C1CCCCN21 (stereo not drawn)	3%	-9%[9.22 µM]	-1%	0%	i	i
CCc1ccc(-n2nc(C)c3c2NC(=O)CSC3c2ccc(OC)cc2OC)cc1 (stereo not drawn)	·	·	·	1%	i	?
CCCCn1c(N)c(N(CC(C)C)C(=O)c2cc(Br)c(Br)s2)c(=O)[nH]c1=O	?	7%	-4%	13%	i	?
CC(=O)OC1C[C@H](O[C@@H]2C(O)C[C@H](O[C@@H]3C(O)C[C@@H](OC4CC[C@]5(C)C(CCC6C5CC(O)[C@@]5(C)C(C7=CC(=O)OC7)CC[C@@]65O)C4)OC3C)OC2C)O[C@H](C)[C@H]1O[C@H]1OC(CO)C(O)C(O)C1O (stereo partly drawn)	0.12µM*	?	·	·	·	·
CN(CCS(=O)(=O)c1ccc(Cl)cc1)Cc1cccnc1	21µM*	?	-1%	1%	i	i
CCOP(=O)(OCC)O/C(=C/Cl)c1ccc(Cl)cc1Cl	12%	3%	·	·	·	·
CCCCCCC(=O)CCCCCC/C=C/C[C@@H](O)[C@H](O)[C@@](N)(CO)C(=O)O	11%	2%	·	·	·	·
COc1ccc(-n2c(/C=C/c3ccc(O)c(OC)c3)nc3ccccc3c2=O)cc1	?	?	1%	3%	i	i
O=C1NC(=O)C2(Cc3ccccc3N3CCCC32)C(=O)N1c1ccc(Cl)cc1 (stereo not drawn)	21µM*	1%	0%	2%[38.3 µM]	i	?
CCC(=O)Nc1ccc(C(=O)OCc2ccccc2Cl)cc1	?	2%	1%	6%	15µM*	i
C/C1=C\[C@@H](C)C/C=C/[C@H]2[C@@H]3O[C@]3(C)[C@@H](C)[C@H]3[C@H](Cc4c[nH]c5ccccc45)NC(=O)[C@]32C(=O)/C=C/C(=O)[C@@H]1O	0.73µM*	1.2µM*	-3%	-1%	i	i
COc1cc(/C=C/C(=O)c2c(O)n(CCc3ccccc3)c(=O)[nH]c2=O)ccc1O	?	?	17%	-2%	i	i
C[N+]12CCC(CC1)[C@@H](OC(=O)C(O)(c1ccccc1)c1ccccc1)C2	-5%[20.6 µM]	-5%[20.6 µM]	·	·	·	·
CCOC(=O)C1=C(NC(=S)NC(=O)c2ccccc2)c2ccccc2CC12CCCC2	12µM*	?	-4%	-1%	?	?
COc1nc2ccccc2c(=O)n1-c1ccc(C)cc1	0%	2%	0%	?	?	i
O=C(CNC(=O)OCc1ccccc1)Nc1ccc(Br)cc1C(=O)c1ccccc1	?	5%	0%	2%	10µM*	?
COc1ccc2c3c1O[C@H]1[C@@H](O)C=C[C@H]4C(C2)NCCC341 (stereo partly drawn)	1%	-8%	·	·	·	·
CC(C)C[C@H]1CNC(=S)N1CC1CCN(CC2CCC(C(C)(C)C)CC2)CC1 (stereo partly drawn)	?	2%	0%	7%	i	i
COc1ccc(CN2Cc3cnnn3-c3ccccc3C2C)cc1 (stereo not drawn)	?	?	5%	9%	?	13µM*
CC1OC(OC2CCC3(C)C(CCC4C3CC(O)C3(C)C(C5=CC(=O)OC5)CCC43O)C2)CC(O)C1OC1CC(O)C(OC2CC(O)C(OC3OC(CO)C(O)C(O)C3O)C(C)O2)C(C)O1 (stereo not drawn)	6%	?	·	·	·	·
O=C(Nc1nccs1)C(Cl)(Cl)Cl	-15%	-5%	-6%	0%	i	i
O=c1[nH]c2ccccc2n1C1CCN(Cc2ccc(-c3nc4ccccc4nc3-c3ccccc3)cc2)CC1	·	·	·	-1%	23µM*	?
COC(=O)C1=C(c2ccccc2OCc2ccccc2)C[C@@H]2CC[C@H]1N2C(=O)NCCOc1ccc(OC)cc1	6.5µM*	?	-2%	-1%	i	i
COC(=O)C1=C(c2ccc(F)cc2OCc2ccccc2)C[C@@H]2CC[C@H]1N2C(=O)NCCN1CCOCC1	0.58µM*	?	-2%	-2%	i	i
Oc1c(Br)cc(Br)cc1Oc1ccc(Br)cc1Br	5.8µM*	5%	·	·	·	·
SMILES	MCF10A rerep	SW480 rerep	PTAP TSG101 blk	PINK1 expr mod	KB-V1 MDR tox	KB-3-1 tox
O=C(c1csnn1)N1CCC2(CC1)CN(Cc1ccncc1)C2	·	·	·	-1%	·	·
O=c1c2ccccc2nc(/C=C/c2ccc(O)cc2)n1-c1ccc(O)cc1	23µM*	21%	0%	13%	i	i
Cc1cccc(Cn2cc(C=O)c3ccccc32)c1	18%	19%	-1%	2%	i	18µM*
O=c1[nH]c(=O)n(Cl)c(=O)n1Cl	1%	0%	·	·	·	·
CN(C)c1ccc(/C=C/c2cc[n+](C)c3ccccc23)cc1	?	?	0%	25µM*	16µM*!	2.9µM*!
C=CC1CN2CCC1CC2C(OC(=O)OCC)c1ccnc2ccc(OC)cc12 (stereo not drawn)	1%	-4%	·	·	·	·
CC12CC[C@H]3[C@@H](CCC4(O)C[C@H](O)CCC34/C=N/NC(=O)c3ccc(O)cc3)C1(O)CCC2C1=CC(=O)OC1 (stereo partly drawn)	0%	-9%	1%	2%	i	i
C[C@@H]1O[C@@H](O[C@@H]2C=C3CCC4C(CC[C@]5(C)[C@@H](c6ccc(=O)oc6)CC[C@]45O)[C@@]3(C)CC2)[C@H](O)[C@H](O)[C@H]1O (stereo partly drawn)	?	?	-2%	-1%	?	0.01µM*
CCC1(C)OC(c2ccccc2)=C/C(=C/C=C2C(=O)NC(=O)NC2=O)O1 (stereo not drawn)	21µM*	?	0%	5%	i	i
CC(C)CN1CC2(CCN(C(=O)Oc3ccccc3)CC2)C1	·	·	·	-1%	·	·
CCOc1ccc(NC(=O)C2C(C(=O)O)C3(Cl)C(Cl)=C(Cl)C2(Cl)C3(Cl)Cl)cc1 (stereo not drawn)	?	-19%	2%	-2%	i	i
O=C(c1ccc2c(c1)N(Cc1c(F)cccc1Cl)C(=O)c1ccccc1S2)N1CCC2(CC1)OCCO2	·	·	·	-1%	i	i
C=C1C(=O)O[C@@H]2C[C@@H](C)[C@@H]3C=CC(=O)[C@@]3(C)[C@@H](O)[C@H]12	0.92µM*	?	1%	-1%	i	?
N#Cc1ccc(CN2CCCC3(CCN(C(=O)Oc4ccccc4)CC3)C2)cc1	·	·	·	3%	·	·
CN[C@@H](C)[C@H]1CC[C@@H](N)[C@@H](O[C@@H]2[C@@H](O)[C@@H](O[C@H]3OC[C@@](C)(O)[C@@H](NC)[C@@H]3O)[C@H](N)C[C@@H]2N)O1 (tested in a mixture with another compound)	-8%[20.6 µM]	-1%[20.6 µM]	·	·	·	·
O=C1Nc2ccc(Cl)cc2C(c2ccccc2Cl)=NC1O (stereo not drawn)	5%	5%	·	·	·	·
C=C1N2CCC(CC2)C1(O)c1ccc(C)cc1 (stereo not drawn)	5%	-4%	-3%	-4%	i	i
CCCC12CN3CCN(CC(C3)/C1=N\NC(=O)c1ccncc1)C2	-4%	5.8µM*	0%	8%	i	i
O=c1cccc2n1CC1CC2CN(Cc2cccc(Cl)c2Cl)C1 (stereo not drawn)	25%	2%	-9%	-2%[38.3 µM]	18µM*	i
C[C@H]1COC(=O)[C@@H](Cc2ccc(F)cc2)CC/C=C/C[C@H](CC(=O)N(CCO)Cc2ccccc2)C(=O)N1	10%	-4%	·	-1%	i	i
C[C@@H]1O[C@@H](O[C@@H]2C=C3CC[C@@H]4C(CC[C@]5(C)[C@@H](c6ccc(=O)oc6)CC[C@]45O)[C@@]3(C)CC2)[C@H](O)[C@H](O)[C@H]1O (stereo partly drawn)	0%	-4%	-3%	0%	0.026µM*	?

From PubChem BioAssay
